Reference: PubChem BioAssay
The source made the active and inactive calls.

What was measured:
[1] = test system: Plasmodium falciparum Sir2 (PF13_0152, Sir2A); assay: Plasmodium falciparum Sir2A binding compounds – biochemical, small-molecule microarray, 635 nm fluorescence, primary screen (AID 1098); conditions: fluorescence 635 nm, higher = more signal;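 further: score merges spot fluorescence intensity with its signal-to-noise ratio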
[2] = probe aDKK1 binding to arrayed compounds – biochemical, biotinylated probe, 635/667 nm fluorescence, primary screen (AID 1099); conditions: small-molecule microarray, higher = more signal;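 further: score merges 667nm spot fluorescence with signal to noise across triplicate slides; reference of the scale not given here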
[3] = probe aCHRDL2 binding to arrayed compounds – biochemical, biotinylated probe, 635/667 nm fluorescence, primary screen (AID 1100); conditions: small-molecule microarray, higher = more signal
[4] = change in splice reporter luminescence, either direction, cell-based, HEK293, spliceosome inhibition project, primary screen (AID 1101); conditions: HEK293 splicing luciferase reporter, 24 h, higher = more signal, called active from +8 up or from −8 down;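 further: HEK293 cells carrying a splicing-competent luciferase reporter gene; test concentration not given here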
[5] = biological target: Fibroblast growth factor 10 (Homo sapiens) (UniProt O15520); assay: compounds binding fibroblast growth factor 10 – biochemical, small-molecule microarray, 635 nm fluorescence, primary screen (AID 1102); conditions: FGF10 binding, fluorescence 635 nm, higher = more signal
Sequence of Fibroblast growth factor 10 (Homo sapiens) (O15520 whole entry, looked up): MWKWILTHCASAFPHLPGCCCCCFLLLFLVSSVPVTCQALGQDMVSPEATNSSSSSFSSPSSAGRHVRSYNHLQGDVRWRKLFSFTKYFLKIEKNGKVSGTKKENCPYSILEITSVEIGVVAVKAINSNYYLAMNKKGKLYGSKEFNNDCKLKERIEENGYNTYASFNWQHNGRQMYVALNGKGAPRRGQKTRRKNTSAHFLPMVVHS

[6] = test system: glycogen synthase kinase-3 (GSK3A per assay name; protocol says GSK3B); assay: compounds binding glycogen synthase kinase-3 – biochemical, small-molecule microarray, 635 nm fluorescence, GSK3A, primary screen (AID 1103); conditions: fluorescence 635 nm, higher = more signal; further: the record names both GSK3A and GSK3B
[7] = biological target: Epidermal growth factor receptor (Homo sapiens) (UniProt P00533); assay: compounds binding epidermal growth factor receptor – biochemical, small-molecule microarray, 635 nm fluorescence, primary screen (AID 1104); conditions: EGFR binding, higher = more signal;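 further: score merges 667 nm emission intensity with spot signal to noise over triplicate slides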
Sequence of Epidermal growth factor receptor (Homo sapiens) (P00533 whole entry, looked up): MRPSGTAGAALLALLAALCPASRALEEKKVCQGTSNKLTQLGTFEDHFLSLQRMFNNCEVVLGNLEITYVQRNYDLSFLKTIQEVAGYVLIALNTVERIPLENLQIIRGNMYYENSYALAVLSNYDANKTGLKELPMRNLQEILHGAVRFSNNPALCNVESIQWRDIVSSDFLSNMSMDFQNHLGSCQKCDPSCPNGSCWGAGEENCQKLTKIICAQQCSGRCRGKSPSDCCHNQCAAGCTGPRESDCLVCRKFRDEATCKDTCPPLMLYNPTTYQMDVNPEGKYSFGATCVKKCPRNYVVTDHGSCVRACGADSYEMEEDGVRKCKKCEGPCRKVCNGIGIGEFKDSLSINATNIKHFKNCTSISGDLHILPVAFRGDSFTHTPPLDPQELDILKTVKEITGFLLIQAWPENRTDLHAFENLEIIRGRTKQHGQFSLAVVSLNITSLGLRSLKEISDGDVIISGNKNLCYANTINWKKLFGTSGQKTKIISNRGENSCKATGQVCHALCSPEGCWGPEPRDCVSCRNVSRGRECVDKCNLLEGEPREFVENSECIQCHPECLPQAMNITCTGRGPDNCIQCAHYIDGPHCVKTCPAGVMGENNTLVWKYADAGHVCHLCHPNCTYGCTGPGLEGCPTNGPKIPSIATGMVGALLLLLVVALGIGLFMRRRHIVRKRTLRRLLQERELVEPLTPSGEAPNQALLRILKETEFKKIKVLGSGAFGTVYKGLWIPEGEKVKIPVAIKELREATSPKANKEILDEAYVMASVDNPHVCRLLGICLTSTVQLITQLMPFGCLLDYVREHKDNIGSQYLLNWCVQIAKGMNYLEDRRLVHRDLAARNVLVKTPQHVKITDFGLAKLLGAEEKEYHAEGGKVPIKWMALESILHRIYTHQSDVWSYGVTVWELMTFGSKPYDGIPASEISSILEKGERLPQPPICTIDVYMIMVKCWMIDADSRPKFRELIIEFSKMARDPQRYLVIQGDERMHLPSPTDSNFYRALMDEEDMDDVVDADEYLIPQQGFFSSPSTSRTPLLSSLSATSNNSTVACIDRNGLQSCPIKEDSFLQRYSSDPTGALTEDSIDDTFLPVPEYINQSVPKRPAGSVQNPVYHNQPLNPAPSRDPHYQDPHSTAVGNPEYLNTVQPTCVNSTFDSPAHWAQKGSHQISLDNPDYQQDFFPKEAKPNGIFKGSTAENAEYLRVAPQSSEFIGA

[8] = biological target: Follistatin-related protein 3 (Homo sapiens) (UniProt O95633); assay: compounds binding follistatin-related protein 3 – biochemical, small-molecule microarray, 635 nm fluorescence, primary screen (AID 1105); conditions: FSTL3 binding, higher = more signal;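 further: score merges emission near 667 nm and signal to noise per printed spot across three slides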
Sequence of Follistatin-related protein 3 (Homo sapiens) (O95633 whole entry, looked up): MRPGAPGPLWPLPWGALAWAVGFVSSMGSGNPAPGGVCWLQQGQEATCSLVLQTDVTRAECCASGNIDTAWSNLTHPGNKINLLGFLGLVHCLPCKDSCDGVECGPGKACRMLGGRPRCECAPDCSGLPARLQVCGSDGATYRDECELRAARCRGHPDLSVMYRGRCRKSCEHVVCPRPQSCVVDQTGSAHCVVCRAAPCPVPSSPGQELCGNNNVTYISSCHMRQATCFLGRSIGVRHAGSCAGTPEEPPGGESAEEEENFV

[9] = biological target: Dickkopf-related protein 1 (Homo sapiens) (UniProt O94907); assay: small molecules binding DKK1 protein – biochemical, small-molecule microarray, 635 nm fluorescence scan, primary screen (AID 1106); conditions: higher = more signal;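 further: score merges emission near 667 nm with signal to noise over three replicate slides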
Sequence of Dickkopf-related protein 1 (Homo sapiens) (O94907 whole entry, looked up): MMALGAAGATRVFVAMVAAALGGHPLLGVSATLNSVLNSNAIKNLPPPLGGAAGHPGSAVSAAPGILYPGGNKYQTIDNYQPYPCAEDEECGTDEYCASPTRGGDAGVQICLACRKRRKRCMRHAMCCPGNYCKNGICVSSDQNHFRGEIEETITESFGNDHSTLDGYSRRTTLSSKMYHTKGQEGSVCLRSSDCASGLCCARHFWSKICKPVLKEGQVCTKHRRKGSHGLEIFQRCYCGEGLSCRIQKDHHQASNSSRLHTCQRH

[10] = test system: Inhibin beta A chain (activin A); assay: small molecules binding activin A – biochemical, small-molecule microarray, 635 nm fluorescence scan, primary screen (AID 1107); conditions: INHBA, higher = more signal;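 further: mouse activin A protein probed at 4.33 µg/mL on printed slides; score merges bound-protein fluorescence near 667 nm with spot signal-to-noise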

Row | Structure (SMILES) | composite z-score [1] | composite z-score [2] | composite z-score [3] | z-score [4] | composite z-score [5] | composite z-score [6] | composite z-score [7] | composite z-score [8] | composite z-score [9] | composite z-score [10]
1 | C=CCN1C(=O)[C@]2(O[C@H](CCn3cc([C@H](O)c4ccccc4)nn3)[C@@H]([Si](C)(C)c3ccc(OC)cc3)[C@@H]2C)c2cc(NC(=O)c3ccc(OC)cc3)ccc21 | 0.73 | -0.125 | 0.349 | -0.768 (inactive) | 0.028 | -0.131 | 0.108 | 0.527 | 0.598 | 0.961
2 | O=C1C[C@@](C(=O)O)(c2ccc([N+](=O)[O-])cc2)[C@@H](c2ccc(CO)cc2)N1C1CCCCC1 | 0.869 | 0.366 | 0.495 | 0.185 (inactive) | 0.869 | 0.582 | 0.369 | 1.1 | 0.649 | 0.633
3 | C=CCNC(=O)[C@@H]1[C@H]2C(=O)O[C@H](c3ccccc3)[C@H](c3ccccc3)N2[C@H](c2ccc(OCCO)cc2)[C@@]12C(=O)Nc1ccc(C#CC3(O)CCCCCC3)cc12 | 1.42 | 0.535 | 0.65 | -1.43 (inactive) | 0.986 | 1.22 | 0.378 | 0.826 | 0.371 | -0.0995
4 | CCCCC(O)C1C=CC2C(=O)N(c3ccccc3)C(=O)C2N1Nc1ccc([N+](=O)[O-])cc1 (stereo not given) | 1.2 | 0.379 | 0.21 | -0.846 (inactive) | 0.435 | 1.32 | 0.0456 | 1.3 | -0.105 | 0.329
5 | O=C1C[C@]2(c3ccc([N+](=O)[O-])cc3)C(=O)N(C3CC3)c3cc(CO)ccc3[C@H]2N1C1CCCCC1 | 0.389 | -0.0619 | 0.305 | -0.282 (inactive) | -0.104 | 0.139 | -0.0618 | -0.184 | -0.198 | 0.847
6 | C=C(CCCC)/C(=C/C[C@@H](OC(C)=O)c1ccc(CO)o1)c1cnc2ccccc2c1 | 1.08 | -0.282 | -0.428 | 0.179 (inactive) | 1.46 | 1.3 | 0.533 | 1.4 | 0.768 | 1.05
7 | COC(=O)C(CC#Cc1ccc2c(c1)[C@]1(C(=O)N2)[C@H](C(=O)NC[C@H](O)c2ccccc2)[C@H]2C(=O)O[C@H](c3ccccc3)[C@H](c3ccccc3)N2[C@@H]1c1ccccc1OCCO)C(=O)OC | 1.19 | 0.138 | 0.141 | 0.163 (inactive) | 1.22 | 1.19 | 0.308 | 0.866 | 0.502 | 0.205
8 | Cc1ccc(S[C@]2(C(=O)NCCCN(C)C)CC(=O)N(Cc3ccccc3C(F)(F)F)[C@@H]2c2ccc(CO)cc2I)cc1 | 1.18 | -0.473 | -0.464 | -0.425 (inactive) | -0.54 | -0.605 | -1.04 | -0.402 | -1.25 | 0.812
